Bioassay records: PubChem, several laboratories
In the library only some 4.2% were active in any assay of this set; here they are far more common.
TIM10 inh: inhibits growth of TIM10 yeast strain; S. cerevisiae TIM10 strain growth, BacTiter-Glo luminescence, 24 h; inhibition, % at 10 µM; actives 1.4% (n = 330,000); AID 463195;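 active = inhibition of 40% or more at the single tested concentration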;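 note: wild-type TIM10 isogenic control strain grown at permissive 25 °C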
NLRP3 yeast inh: NALP3 inhibition in yeast; actives 0.39% (n = 330,000); Yeast reconstituted NLRP3/ASC/caspase-1, beta-gal luminescence, 24 h; inhibition, % at 10 µM;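 active = inhibition of 50% or more; inactive = inhibition below 50%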;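 note: plate controls were induced DMSO wells for no effect and uninduced yeast grown without galactose for full effect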
V-ATPase pHluor: alters yeast V-ATPase proton transport. response, % at 10 µM. actives 0.37% (n = 350,000). S. cerevisiae, pHLuorin cytosolic pH fluorescence; in the data active = response mostly above about 7.3%, no sharp cut-off; inactive = mostly below about 5.4%; note: actives read high
tim10-1 inh: growth inhibitors of tim10-1 mutant yeast | S. cerevisiae tim10-1 ts strain growth, BacTiter-Glo, 24 h | inhibition, % at 20 µM | actives 2.2% (n = 330,000);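 active = inhibition of at least 40%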;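 note: mutant grown at 25 °C; 0% = DMSO wells with yeast and 100% = wells holding no yeast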
tim23-1 inh: growth inhibitors of tim23-1 mutant yeast; actives 1.3% (n = 330,000); S. cerevisiae tim23-1 growth, BacTiter-Glo luminescence, 24 h; inhibition, % at 20 µM;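 active = growth inhibition of the mutant yeast at or above 50%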;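 note: temperature-sensitive mutant grown at 25 °C; plate controls were DMSO-treated mutant yeast for no effect and medium wells lacking yeast for full effect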
NALP1 yeast inh: NALP1 inhibition; S. cerevisiae NALP1/ASC/caspase-1 growth, X-gal OD620, 72 h; inhibition, % at 10 µM; actives 0.61% (n = 280,000); AID 2071; in the data active = inhibition mostly above about 24%, no sharp cut-off; inactive = mostly below about 32%
tim10-1 confirm: tim10-1 yeast growth inhibition, confirmed. shares compounds with tim10-1 inh. S. cerevisiae tim10-1 ts strain growth, BacTiter-Glo, 24 h. inhibition, % at 20 µM. actives 56% (n = 7,400). AID 463213;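 active = inhibition of yeast growth at or above a set limit in either of two repeat tests at 20 µM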;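 note: tim10-1 mutant grown at permissive 25 °C to find synthetic lethal compounds; 0% = DMSO yeast wells and 100% = medium wells without yeast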
tim10 confirm: confirmation of TIM10 yeast growth inhibitors; S. cerevisiae tim10 strain growth, BacTiter-Glo luminescence, 24 h; inhibition, % at 10 µM; shares compounds with TIM10 inh; AID 463215; actives 63% (n = 4,600);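 active = inhibition of yeast growth at or above a set limit in either of two replicates at 10 µM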;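 note: this counterscreen used the strain with wild-type TIM10; 0% = yeast with DMSO and 100% = medium wells lacking yeast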
Starred values were filed as active, the others as inactive; / = no result shown.

SMILES | TIM10 inh | NLRP3 yeast inh | V-ATPase pHluor | tim10-1 inh | tim23-1 inh | NALP1 yeast inh | tim10-1 confirm | tim10 confirm
Cc1ncc(CO)c(/C=N/NC(=S)Nc2ccc(Cl)c(Cl)c2)c1O | 92* | 15 | -2 | 51* | 20 | -15 | 33* | 38*
Cc1ccnc(Nc2nc(-c3c(C)nc4sccn34)cs2)c1 | 45* | 22 | -1 | 44* | 11 | 3 | 13 | 32*
Cc1ccc(S(=O)(=O)Nc2ccc3nc(C)sc3c2)cc1 | -1 | 22 | 2 | -7 | -20 | 2 | / | /
O=C(c1cc(-c2ccco2)on1)N1CCN(C(c2ccccc2)c2ccccc2)CC1 | 67* | 16 | -1 | 62* | 30 | -10 | 62* | 58*
Cc1cc(/C([O-])=C(/C(=S)Nc2ccc(F)cc2)[n+]2ccccc2)c(C)n1-c1ccc(F)cc1 | 3 | 22 | -3 | 30 | 14 | -9 | / | /
CCOc1ccc2c(c1)c1nnc(SCC3CCCO3)nc1n2C (centres undefined) | 44* | 21 | -1 | 46* | 23 | -6 | 30* | 47*
CCCCN1CC2=C(C1=O)C(c1ccc(O)cc1)NC(=O)N2C (centres undefined) | -9 | -7 | -1 | 6 | 4 | -13 | / | /
Cc1cccn2cc(-c3ccc(S(=O)(=O)N4CCCCC4)cc3)nc12 | 48* | -46 | 0 | 62* | 45 | 11 | 70* | 63*
COc1cccc(-c2[nH]nc3c2C(c2ccc(C)o2)C(C#N)=C(N)O3)c1 (centres undefined) | 52* | 18 | / | 45* | 42 | 10 | 32 | 19
O=C(NCC(=O)N1CCN(S(=O)(=O)c2ccccc2F)CC1)c1ccc(Br)o1 | 5 | 1 | 1 | -13 | -4 | -3 | / | /
COc1ccc(/C=C/C(=O)C2(O)CCCCC2)cc1OC | 44* | 15 | 2 | 47* | 41 | 0 | 40* | 31*
COc1cccc(/C=C2\CCc3ccccc3C2=O)c1 | 10 | 34 | -2 | 28 | 38 | 4 | / | /
COC(=O)c1cc(NC(=S)Nc2cc(Cl)cc(Cl)c2)cc(C(=O)OC)c1 | 50* | 3 | -1 | 49* | 38 | 9 | 33* | 24
CN(c1ccccc1)c1nccc(=O)[nH]1 | 15 | -6 | 1 | -5 | -3 | / | / | /
COCCn1c(C(C)C)nc2ccccc21 | -15 | 13 | -4 | -15 | 5 | / | / | /
CC(C)(CC(=O)O)CC(=O)NNc1ncccc1C#N | 7 | 3 | 2 | -9 | -9 | / | / | /
Cc1cccc(NC(=O)c2cc([N+](=O)[O-])ccc2N2CCCCC2)n1 | 47* | 14 | -6 | 43* | 31 | 14 | 39* | 18
Cc1cc(Nc2ccccc2)nc(N2CCN(C(=O)c3ccc4c(c3)OCO4)CC2)n1 | -6 | 2 | -1 | 1 | -8 | / | / | /
CCC(=NCc1ccco1)c1c(C(F)(F)F)[nH]n(-c2nc3ccccc3s2)c1=O | 44* | 19 | -3 | 65* | 19 | 42 | 63* | 41*
Cc1cccc(CN2C(=O)[C@H]3Cc4c([nH]c5ccccc45)C(C)(C)N3C2=O)c1 | 43* | -5 | 9 | 44* | 48 | / | 35* | 35*
Cc1ccc(NC(=O)COc2ncnc3cc([N+](=O)[O-])ccc23)cc1S(=O)(=O)N1CCOCC1 | -12 | 2 | 3 | -6 | 2 | 25 | / | /
COc1ccc(N2CCN(c3ccc(NC(=O)NN)cc3)CC2)cc1 | -10 | 16 | 2 | -4 | 11 | 12 | / | /
Cc1ccc2c(c1)/C(=C/c1ccccc1)C(=O)N2 | 49* | 25 | 0 | 55* | 24 | 26 | 39* | 62*
Clc1ccc(Nc2nc(C3CC3)cs2)cc1 | 43* | 20 | 0 | 54* | 48 | 32 | 49* | 20
CC(=O)Nc1ccc(NS(=O)(=O)c2ccc(Cl)s2)cc1 | 0 | 7 | 0 | 2 | 11 | 6 | / | /
SMILES | TIM10 inh | NLRP3 yeast inh | V-ATPase pHluor | tim10-1 inh | tim23-1 inh | NALP1 yeast inh | tim10-1 confirm | tim10 confirm
Cc1oc(-c2ccccc2Cl)nc1CN1CCCN(C(=O)c2ccco2)CC1 | 4 | -1 | 1 | 22 | 9 | -4 | / | /
Cc1cc(O)c(C(C)C)cc1NC(=O)Nc1ccc([N+](=O)[O-])cc1 | / | / | -3 | / | / | / | / | /
CC(C)N1C/C(=C/c2ccsc2)C(=O)/C(=C/c2ccsc2)C1 | 46* | 16 | 3 | 40* | 22 | / | 28 | 34*
COc1ccc(C(=O)/C(=C\c2ccco2)N2C=CC=CC2=C(C#N)C#N)cc1 | 59* | 16 | -4 | 53* | 31 | 8 | 41* | 53*
CC(=O)NC(Cc1cccc(F)c1)C(=O)NC1CCN(C(=O)c2ccc(C)cc2)CC1 (centres undefined) | 5 | 6 | -2 | 2 | 7 | -12 | / | /
O=C(c1ccc2c3n(nc2c1)-c1ccccc1CO3)N1CCOCC1 | 41* | 2 | -1 | 48* | 49 | 1 | 51* | 31*
CCC(=O)Nc1cccc(C(=O)/C=C/c2cccs2)c1 | 42* | 15 | 0 | 46* | 35 | 19 | 24 | 18
O=Nc1c(O)n(Cc2ccc(Cl)cc2Cl)c2ccccc12 | 42* | 2 | -4 | 52* | 38 | 7 | 18 | 39*
CCCC(=O)Nc1ccc(-c2nc3cc(C)ccc3o2)cc1 | 55* | 24 | -2 | 44* | 48 | 21 | 32* | 52*
Cc1ccc(-n2cnc3cc(NCc4cccs4)ccc32)cc1 | 63* | 34 | 0 | 56* | 28 | -3 | 57* | 64*
Cc1cc(N2CCCCCC2)nc(-c2ccccc2O)n1 | 18 | 10 | -3 | 14 | 19 | 22 | / | /
O=C(Nc1ccc(Cl)c([N+](=O)[O-])c1)ONC1=NCCCCC1 | 54* | -6 | 2 | 78* | 41 | 7 | 77* | 46*
Cc1ccc(NC(=O)c2cc(-c3ccccc3)nn2-c2ccccc2)c(Br)c1 | 33 | 10 | 3 | 32 | 11 | 38 | / | /
O=C(CCc1ccccc1)c1nnc(-c2ccccc2)o1 | 6 | 21 | -1 | -5 | 28 | -3 | / | /
S=C(N/N=C/c1ccco1)NC1CC2CCC1C2 (centres undefined) | 42* | 28 | -2 | 51* | 49 | 5 | 36* | 51*
CCC(OC(C)=O)c1cc2c(cc1[N+](=O)[O-])OCCO2 (centres undefined) | 6 | 2 | -5 | 15 | 17 | 11 | / | /
CCCn1c2c(c(O)c(C(=O)Nc3ccc(OCC)cc3)c1=O)CCCC2 | 8 | 20 | 3 | -4 | 4 | -7 | / | /
CC(C)=C[C@H]1C[C@H](C)[C@H]2CC[C@H](C)c3c(O[C@@H]4OC[C@@H](O)[C@H](O)C4O)c(O)c(C)c1c32 (some centres undefined) | 3 | -3 | -2 | 11 | 26 | / | / | /
